Bioassay records: PubChem BioAssay, National Center for Advancing Translational Sciences (NCATS)
Rows were chosen to be rich in hits. Some 19% of all compounds tested hit in one or more screens of this group.
TDP1 inh: blocks human tyrosyl-DNA phosphodiesterase 1; Q9NUW8; Potency, µM (top dose mostly 130 µM), for inactives: top-dose activity change, negative = inhibition, usual class: inhibitors; recombinant TDP1, AlphaScreen DNA substrate cleavage; 350,000 tested, 0.28% active; note: nearly all actives have a fitted effect of over 40% in size
Target sequence (Q9NUW8 whole entry, looked up): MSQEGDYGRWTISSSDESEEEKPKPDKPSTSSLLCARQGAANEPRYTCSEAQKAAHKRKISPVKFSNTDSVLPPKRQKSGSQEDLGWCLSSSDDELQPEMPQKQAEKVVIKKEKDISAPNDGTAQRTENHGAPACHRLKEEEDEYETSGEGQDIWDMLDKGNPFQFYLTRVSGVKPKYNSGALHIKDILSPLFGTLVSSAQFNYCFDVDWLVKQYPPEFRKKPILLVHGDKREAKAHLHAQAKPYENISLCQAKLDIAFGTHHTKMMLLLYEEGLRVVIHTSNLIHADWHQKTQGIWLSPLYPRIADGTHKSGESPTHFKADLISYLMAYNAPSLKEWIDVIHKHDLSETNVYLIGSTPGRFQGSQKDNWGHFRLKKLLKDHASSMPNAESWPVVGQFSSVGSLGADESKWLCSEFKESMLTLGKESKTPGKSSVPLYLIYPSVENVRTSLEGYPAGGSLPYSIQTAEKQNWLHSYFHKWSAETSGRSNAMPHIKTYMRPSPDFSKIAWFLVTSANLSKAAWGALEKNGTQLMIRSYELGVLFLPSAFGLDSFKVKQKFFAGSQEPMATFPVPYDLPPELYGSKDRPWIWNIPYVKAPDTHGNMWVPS
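Tdp1 1 nM final; 15 min RT w/ cpd; substrate 15 nM, 5 min; beads 10 ug/ml, 10 min; AlphaScreen read. Neg ctrl: no enzyme.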
RORgamma inh: inhibitors of mouse ROR gamma transcriptional activity. Drosophila S2 Gal4-RORgamma UAS-luciferase reporter, 20 h. Potency, µM (series often up to 53.6 µM), without a hit: at the highest dose activity change, negative = inhibition, usual class: inhibitors. 310,000 tested, 5.4% active; note: nearly all actives have a fitted effect of over 60% in size
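Drosophila Schneider cells stably carrying a metallothionein-driven Gal4 DBD–ROR gamma fusion and a UAS-Photinus luciferase reporter were exposed to compound for 1 hr, then induced with copper sulfate (700 uM final) for 20 hr at ambient temperature before luminescence reading.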
VP16 counter: inhibits Gal4-VP16 luciferase reporter, ROR gamma counter-screen; Potency, µM (series often up to 53.6 µM), for the others: at the top dose activity, negative = inhibition, most hits filed as inhibitors; Drosophila S2 Gal4-VP16 UAS-luciferase, luminescence, 20 h; AID 2546; 310,000 tested, 3.5% active;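 note: Gal4-VP16 expression switched on by copper sulfate through the metallothionein promoter; nearly all actives have a fitted effect of over 50% in size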
DT40 TDP1 no CPT: qHTS for Inhibitors of human tyrosyl-DNA phosphodiesterase 1 (TDP1): qHTS in cells in absence of CPT | AID 686978, 2013 | 420,000 tested, 15% active | DT40 Tdp1-/- hTDP1 cells, no CPT, ATP luminescence, 48 h | Potency, µM (series often up to 46.2 µM), inactives show top-dose activity change, negative = growth inhibition, usual class: inhibitors; note: nearly all actives have a fitted effect of over 55% in size
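A cellular qHTS used chicken DT40 cells lacking endogenous Tdp1 but carrying stably transfected human TDP1. Compounds were applied without camptothecin, and cell growth kinetics were judged by ATP-dependent luminescence after ≥48 hr.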
TDP1 cell CPT: growth inhibition of DT40 Tdp1-/-;hTDP1 cells with camptothecin (screen for TDP1 inhibitors). Potency, µM (top dose mostly 46.2 µM), without a hit: top-dose activity change, negative = growth inhibition, usual class: inhibitors. chicken DT40 Tdp1-/-;hTDP1 cells + 20 nM CPT, ATP luminescence, 48 h. 420,000 tested, 12% active. AID 686979; note: nearly all actives have a fitted effect of over 55% in size
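Chicken DT40 Tdp1-/- cells complemented with human TDP1, 400 cells/well, exposed to compounds plus 20 nM camptothecin for at least 48 h at 37 C; viability read as ATP content by CellTiter-Glo luminescence.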
* = called active by the depositor; ? = inconclusive; . = not tested or not shown; [ ] = dose if it differs, or a comment. Calls come from the whole dose curve; as a rule, active = well fitted curve in the direction sought with a large enough effect; inconclusive = small, poorly fitted or top-dose-only effect, or another doubt; inactive = no such curve, though single readings can be large; an effect the other way counts as inactive or inconclusive. % is set by controls: 0 for no effect and ±100 for the full control effect; potency is the fitted concentration of half-maximal effect.

SMILES	TDP1 inh	RORgamma inh	VP16 counter	DT40 TDP1 no CPT	TDP1 cell CPT
Cc1[nH]c(=O)[nH]c(=O)c1S(=O)(=O)N1CCCC(C(=O)NCc2ccco2)C1 (configuration not stated)	-1%	12%	4%	-3%	-22%
O=C(c1ccco1)c1n[nH]nc1-c1ccccc1	0%	25%	14%	?	-12%
Cc1ccc(NC(=O)CCc2nc3sc4c(c3c(=O)[nH]2)CCCC4)nc1	-13%	.	.	-28%	3%
COc1ccc(OC)c(S(=O)(=O)NCC(c2cccs2)N2CCc3ccccc3C2)c1 (configuration not stated)	.	.	.	?	16µM*
COc1cc(NC(=O)CCCSc2nc(-c3ccco3)cc(C(F)(F)F)n2)cc(OC)c1OC	1%	?	-19%	?	?
Cc1cccc2nc(-c3cccc(NS(=O)(=O)c4ccccc4)c3)cn12	.	.	.	23µM*	?
CC(=O)c1sc(Nc2nc3ccc(F)cc3s2)nc1C	9%	3.2µM*	11µM*	?	?
O=C(Nc1cc(S(=O)(=O)N2CCOCC2)ccc1O)c1ccco1	-1%	21%	-13%	-2%	-23%
O=[N+]([O-])c1ccc2[nH]c(O)c(N=NC(=S)Nc3cccnc3)c2c1	.	0%	-1%	6%	-1%
Cc1cccc(NC(=O)c2cc(-c3ccc4c(c3)OCCO4)on2)c1	-2%	.	.	?	23µM*
Cc1ccc(O)c(/C=N/NC(=O)CN2CCCC2)c1	4%	13µM*	?	?	?
CC(=O)N1CCc2cc(S(=O)(=O)C(C)CC(=O)Nc3ccc(OC(F)(F)F)cc3)ccc21 (configuration not stated)	3%	3%	?	?	21µM*
O=C(NCCc1ccc(Cl)cc1)c1ccc(Cn2c(=O)c3cccn3c3cccnc32)cc1	-8%	.	.	15µM*	?
O=c1c2[nH]c3cccc(Cl)c3c2ncn1Cc1ccncc1	1%	3%	2%	?	2%
CCOC(=O)c1c(C)[nH]c(C(=O)OCC(=O)NCc2ccc(OC)c(OC)c2)c1C	2%	.	.	18µM*	8.2µM*
CCc1ccc(C(=O)c2cn(CC(=O)Nc3ccc4c(c3)OCO4)c3ccc(Cl)cc3c2=O)cc1	4%	.	.	?	?
CC(C)C[C@H](NC(=O)[C@H](CCc1ccccc1)NC(=O)CN1CCOCC1)C(=O)N[C@@H](Cc1ccccc1)C(=O)N[C@@H](CC(C)C)C(=O)[C@@]1(C)CO1	.	.	.	0.0042µM*	0.0067µM*
CC(C)c1cn(CC[C@@H]2CC[C@H](NS(=O)(=O)c3ccc(F)cc3)[C@@H](CO)O2)nn1	.	.	.	-4%	22%
O=C(Nc1ccccc1)c1ccccc1NS(=O)(=O)c1ccc(Cl)s1	0%	?	?	?	?
O=C(N/N=C/C=C/c1ccccc1)C1CC1c1ccccc1 (configuration not stated)	2%	?	?	12µM*	18µM*
CCc1nc(NCc2ccccn2)c2oc3ccccc3c2n1	6%	30%	?	15µM*	15µM*
COc1cc(/C=C/C(=O)N2CCN(C(=O)/C=C/c3cc(OC)c(OC)c(OC)c3)CC2)cc(OC)c1OC	12%	-11%	4%	-16%	-4%
Cc1ccc2nc(-c3ccc(NC(=O)COc4ccccc4C(C)(C)C)cc3)sc2c1	-1%[12.3 µM]	.	.	?	-30%
CN(C)CC#CCCCCCCC#CCN(C)C	2%	1%	-1%	.	.
O=c1c2ccccc2oc2nc(-c3ccco3)n(CCc3ccccc3)c(=O)c12	6%	-5%	-2%	.	.
SMILES	TDP1 inh	RORgamma inh	VP16 counter	DT40 TDP1 no CPT	TDP1 cell CPT
O=C(OCc1cn([C@H]2CN(C(=O)c3cccs3)[C@@H](c3ccccc3)C[C@@H]2O)nn1)c1ccccc1	.	.	.	15µM*	?
O=[N+]([O-])c1ccc(/C=C/c2ccc3cccc([N+](=O)[O-])c3n2)cc1	0%	?	-27%	?	-24%
CCOC(=O)c1nnn(-c2nonc2N)c1CN(CC)CC	-3%	2%	-4%	-12%	35%
O=C(NCCOc1cccnc1)C1CCC(=O)N(Cc2ccccc2F)C1 (configuration not stated)	4%[56.1 µM]	13%	-8%	31%	0%
COc1ccc(NC(=O)Cc2cccs2)cc1S(=O)(=O)N1CCCCC1	-2%	.	.	-21%	-6%
CCOc1cc(N2CCOCC2)c(OCC)cc1NC(=O)Cc1ccccc1	4%	0%	14%	?	-18%
O=C(NCCN1CCCCC1)Nc1ccccc1F	3%	.	.	1%	-7%
C=CCN1CCN(C(CC(C)C)c2nnnn2CCOC)CC1 (configuration not stated)	-7%	-2%	-3%	16%	4%
CC1CCc2c(cc(-c3ccccc3)n2-c2ccc(C(=O)NC(C)C)cc2)C1 (configuration not stated)	4%	.	.	21µM*	?
COC(=O)[C@@]12CCCCN1[C@H](c1ccc(-c3ccc(F)cc3)cc1)[C@@H]1C(=O)N(C)C(=O)[C@@H]12	0%	.	.	13µM*	21µM*
Cc1ccc(S(=O)(=O)NCC(C)n2nc(C)cc2C)cc1 (configuration not stated)	14%	-15%	5%	-20%	-110%
O=C(c1ccc(Cl)c(S(=O)(=O)Nc2ccccc2C(=O)N2CCc3ccccc3C2)c1)N1CCc2ccccc2C1	0%	-16%[10 µM]	-4%	?	?
CCOC(=O)C1(Cc2cccc(OC)c2)CCN(CC2CC=CCC2)CC1 (configuration not stated)	0%	-14%	12%	23µM*	?
O=[N+]([O-])c1cc(S(=O)(=O)c2ccc(N3CCCCC3)c([N+](=O)[O-])c2)ccc1N1CCCCC1	8%	8%	-12%	21µM*	?
O=C(CNC(=O)c1ccccn1)N=Nc1c(O)[nH]c2ccccc12	-2%[0.0935 µM]	8%	-3%	15µM*	?
CCCCCCSc1ccc([C@@H]2[C@@H]3C(=O)N(CC)C(=O)[C@@H]3[C@]3(C(=O)OC)CCCCN23)cc1	-4%	.	.	21µM*	18µM*
O=C(COC(=O)C1CCN(c2ccc(C(F)(F)F)cn2)CC1)Nc1cccc(F)c1	.	.	.	-17%	?
CCOc1cc(C(=O)Nc2ccc3c(c2)OCO3)ccc1OC(F)F	0%	?	?	11µM*	15µM*
CCCn1c(C(O)c2ccc(C)cc2)nc2ccccc21 (configuration not stated)	.	2.8µM*	?	?	?
c1ccc2c(-c3ccc(OCCN4CCCCC4)cc3)c(-c3ccsc3)sc2c1	8%	.	.	16µM*	16µM*
CCn1c(SCC(=O)Nc2nnc(C)s2)nc2c(c1=O)SC(C)C2 (configuration not stated)	-3%	7%	4%	?	-28%
Cc1ccc(S(=O)(=O)N2CCCCC2C(=O)N(C)c2ccccc2)cc1 (configuration not stated)	.	-15%	2%	15µM*	16µM*
O=C1NC(=S)N/C1=C/c1ccc(-c2c(Br)cc([N+](=O)[O-])cc2Br)o1	.	2%	-16%	.	.
